Source: PubChem BioAssay
This excerpt belongs to a sample that is enriched for hits.
ST2 IL33 inh = inhibitors of human ST2 (IL1RL1) binding to IL-33; Q01638; AlphaLISA ST2-Fc/biotin-IL-33 interaction, 1 h; inhibition, % for hits at 17 µM; actives 2.3% (n = 78,000); AID 1259354; in the data active = inhibition above about 30%
Target sequence (Q01638 whole entry, looked up): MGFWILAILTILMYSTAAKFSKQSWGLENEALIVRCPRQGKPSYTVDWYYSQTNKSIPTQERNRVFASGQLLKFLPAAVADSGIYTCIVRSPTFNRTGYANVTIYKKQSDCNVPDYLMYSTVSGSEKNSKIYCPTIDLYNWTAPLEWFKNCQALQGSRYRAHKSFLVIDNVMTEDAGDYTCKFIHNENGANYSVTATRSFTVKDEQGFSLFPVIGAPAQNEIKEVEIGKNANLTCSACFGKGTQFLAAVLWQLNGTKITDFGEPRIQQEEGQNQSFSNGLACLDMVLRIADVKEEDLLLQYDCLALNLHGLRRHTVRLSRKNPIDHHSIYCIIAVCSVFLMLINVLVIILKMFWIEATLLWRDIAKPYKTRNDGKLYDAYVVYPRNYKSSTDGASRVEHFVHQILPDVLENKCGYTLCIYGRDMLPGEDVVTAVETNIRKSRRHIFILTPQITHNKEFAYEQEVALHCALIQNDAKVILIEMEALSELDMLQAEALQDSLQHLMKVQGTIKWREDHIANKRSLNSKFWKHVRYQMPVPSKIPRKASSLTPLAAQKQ
* marks the source's active call; other numbers are inactive results; i = inactive; ! = not active in a repeat.

SMILES	ST2 IL33 inh
COc1ccc2c(=O)c(-c3ccccc3C)c(C(F)(F)F)oc2c1	75%*
O=C1c2ccccc2S(=O)(=O)N1Cc1ccc(Cl)cc1Cl	i
Cc1ccc(S(=O)(=O)N=C2C=C(Nc3cccc(C(=O)O)c3)C(=O)c3ccccc32)cc1	53%*
COc1cc(/C=C2/C(=O)NN(c3ccc(C)c(Cl)c3)C2=O)cc(OC)c1OC	i
CCC1CCCCN1C(=O)c1cc(-c2ccc(Cl)cc2)on1 (stereo not drawn)	i
COc1cccc(C2=Nn3c(nnc3-c3ccccc3)SC2)c1	i
COc1ccc(-n2c(C)c([N+](=O)[O-])c3ccc(O)cc32)cc1	i
Cc1cc(C(=O)O)c2ccccc2n1	i
O=[N+]([O-])c1ccc(-c2nc3ccccc3o2)cc1	i
O=C(CCCn1c(=O)c2sccc2n(Cc2ccc(F)cc2)c1=O)NCc1ccco1	30%*!
O=C(Nc1nnc(N=Cc2cccs2)s1)c1ccc([N+](=O)[O-])cc1[N+](=O)[O-]	i
CC(CN(C)c1nc(-c2cccnc2)nc2c1cnn2C)N1CCOCC1 (stereo not drawn)	i
CC1CCC(NC(=O)C2CC(=O)N(C3CCCCCC3)C2)CC1 (stereo not drawn)	i
Cc1ccc(-c2nnc(-c3nc(NCCN4CCCC4)c4ccccc4n3)o2)cc1	i
O=C(N[C@H]1C[C@H]2C(=O)NC[C@@H](CCC(=O)N3CCN(c4ccccc4)CC3)N2C1)C1CC1	i
CS(=O)(=O)c1ccc(CN2CCN(c3ccnc4ccccc34)CC2)cc1	i
Cn1c(C(=O)Nc2cccc(Cl)c2)cc2c(=O)n3ccccc3nc21	i
CCOc1ccc(-n2c3nc(=O)n(C)c(=O)c-3cc3ccccc32)cc1	i
Cc1ccc(Cn2c(CCNC(=O)Nc3ccccc3Cl)nc3cccnc32)cc1	36%*
COc1ccccc1Oc1nc2c(c(=O)n(C)c(=O)n2C)n1Cc1ccccc1F	31%*
CC(=O)c1ccc(NC(=O)c2cc(-c3ccc4c(c3)OCO4)on2)cc1	31%*
C=CCSc1nnc2c(n1)OC(c1ccncc1)Nc1ccccc1-2 (stereo not drawn)	i
COc1cc(NC(=O)N2C[C@@H]3C[C@H](C2)c2ccc(NC(=O)c4cccs4)c(=O)n2C3)cc(OC)c1	i
Cc1nc(-c2ccccc2)c(C(=O)N2C[C@@H](N)C[C@H]2C(=O)NC(C)C)s1	i
CC(C)(O)c1cn(C2CCN(C(=O)C3(C(F)(F)F)CC3)CC2)nn1	i
SMILES	ST2 IL33 inh
Cc1ccccc1NC(=O)CCC(=O)Nc1ccccc1C	i
CN(C(=O)N1c2ccccc2Sc2ccccc21)c1ccccc1	i
O=C(Cc1ccc(F)cc1)Nc1ccc(S(=O)(=O)Nc2nccs2)cc1	i
Cc1ccc(-c2csc(/C(C#N)=C/c3ccco3)n2)cc1	63%*
Cc1ccc(-c2nnc3s/c(=C\c4ccc(C)o4)c(=O)n23)cc1	i
O=C(Nc1ccc(Br)c2cccnc12)c1cccs1	i
Cc1nc(C(C)C)cc(N(C)CCc2ccncc2)n1	i
O=C(Nc1ccc(F)c(Cl)c1)c1cc(-c2ccc3c(c2)OCO3)on1	i
Cc1cccn2c(=O)c(C=Nc3cccc(Cl)c3)c(NCc3ccco3)nc12	i
CC(=O)c1ccc(NC2=C(N3CCCCC3)C(=O)c3ccccc3C2=O)cc1	59%*
CC(C)c1ccc(N(C(=O)C(C)(C)C)C2C=CS(=O)(=O)C2)cc1 (stereo not drawn)	i
CC(CC#CCN1CCCCC1)OC(C)(C)C (stereo not drawn)	i
CCCCNC(=O)C1(O)c2cc(Br)ccc2NC(=O)N1c1ccc(CC)cc1 (stereo not drawn)	i
CN(C)c1ccc(/C=C(\C#N)c2nc(-c3ccc(Br)cc3)cs2)cc1	53%*
Cc1ccc([N+](=O)[O-])cc1S(=O)(=O)Nc1ccc2oc(=O)sc2c1	i
N#C/C(=C\c1ccc(-c2cc([N+](=O)[O-])ccc2Cl)o1)c1[nH]nc(N)c1C#N	45%*
CC(=O)N(CN1C(=O)c2ccc(Br)cc2C1=O)c1ccc(OCc2ccccc2)cc1	i
CSc1nnc(CC2CCN(C(=O)CN(C)Cc3cccnc3)CC2)n1C	i
CN(C)C(=O)c1nn(Cc2ccccc2)c2c1CN(C(=O)c1ccc(F)c(F)c1)CC2	i
Cc1ccc(/C=C(\C#N)c2nc(-c3ccc(C)cc3)cs2)cc1	54%*
Cc1cc(NC2CCCCC2)nc(-c2ccccc2O)n1	i
O=C1c2ccc(Oc3cccc([N+](=O)[O-])c3)cc2C(=O)N1c1nccs1	i
CN1C[C@@H](NS(=O)(=O)c2ccccc2)C[C@H]1c1nc(-c2ccc(Cl)cc2)no1	i
COc1ccc(O)c(C(=O)CC(=O)c2ccccc2)c1	32%*
O=[N+]([O-])c1cccc(S(=O)(=O)Nc2ccc(Cl)cn2)c1	i
SMILES	ST2 IL33 inh
COc1ccccc1/C=C/C1=NC(=C\c2c(F)cccc2Cl)/C(=O)O1	i
O=c1[nH]c(/C=C/c2ccccc2)nc2sc3c(c12)CCCC3	i
CC(=O)c1cccc(NC(=O)O[C@@H]2CO[C@H]3[C@@H]2OC[C@@H]3NC(=S)Nc2cc(C)cc(C)c2)c1	i
O=C(Cn1cnc2c(cnn2-c2ccccc2)c1=O)NC1CCCCC1	i
COc1ccccc1CNC(=O)C1c2cc(OC)c(OC)cc2C(=O)N(C)C1c1ccccc1F (stereo not drawn)	i
CC(C)Cn1cc(C(=O)NC2CCCC2)c2c3ccccc3n(C)c2c1=O	i
Cc1cncc(C(=O)N2CCCC(O)(CN(C)C)CC2)c1 (stereo not drawn)	i
COc1ccc(-n2ncc3c2CC(C)(C)CC3NC(=O)Cn2cc3ccccc3n2)cc1 (stereo not drawn)	i
Cc1ccsc1C(=O)N1CCN2C(=O)CNC(=O)C2C1 (stereo not drawn)	i
Cc1cc(S(=O)(=O)NCCCSC2CCCCC2)ccc1F	i
COc1cc(/C=C/c2nc3ccccc3c(=O)n2-c2cccc([N+](=O)[O-])c2)ccc1O	i
COC(=O)c1[nH]c2ccc(Br)cc2c1NC(=O)CN(C)C	i
Cc1ccccc1NC1CC(C)Nc2c(C)cccc21 (stereo not drawn)	39%*
CCSC1=N/C(=C2\C=Cc3ccccc3N2CC)C(=O)S1	73%*
Cc1ccc(CN2CC[C@H](c3nnc(-c4cccnc4)o3)C2)cc1	i
COc1cc(NC(=S)N[C@H]2CO[C@H]3[C@@H]2OC[C@H]3OC(=O)Nc2ccc(C(C)=O)cc2)cc(OC)c1	i
CCc1cn[nH]c1C1CCN(C(=O)c2cnc3cc(=O)[nH]n3c2C)CC1	i
COc1ccc(NC(=O)N[C@H]2CO[C@H]3[C@@H]2OC[C@H]3OC(=O)Nc2ccc(C(C)=O)cc2)cc1	i
CCc1c(C#N)c(N)nc(SCc2ccccc2C)c1C#N	i
Cc1ccc(-c2nnc3s/c(=C\c4ccc([N+](=O)[O-])cc4)c(=O)n23)cc1	i
COc1cc(/C=C2/SC(N3CCC(C)CC3)=NC2=O)cc(OC)c1OC	i
Cc1ccc(/C=c2\sc3nc(-c4ccc(OC(C)C)cc4)nn3c2=O)o1	i
CCOc1ccc(NC(=O)Cc2ccc(OC)cc2)cc1	i
O=c1c2c[nH]c3ccccc3nc-2c2ccccc12	42%*
Cc1nccn1-c1c2c(c(C#N)c3nc4ccccc4n13)CCC2	i
